Compounds with a hit are over-represented: about 3% of the library has one in this group of screens.
Statin myotox sup: suppressors of simvastatin-induced myotoxicity in C2C12 myotubes; rescue of ATP level, % at 7.49 µM; AID 602340; 330,000 tested, 0.78% active; ATP luminescence, 48 h; scaled: DMSO 0, geranylgeraniol control 100;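 active means mean ATP rescue above about 67%, or every replicate alone reaching that limit, limit read from the data, passing the limit was not always enough; inconclusive means no clear call, values can overlap the other calls; inactive means mean under the limit and some replicate under it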;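 further: myotubes were challenged with 10 µM simvastatin during compound exposure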
MITF TRPM1 HTS: increases MITF-driven TRPM1 promoter luciferase signal. 300,000 tested, 0.75% active. activation, % at 12.5 µM. SK-MEL-5 TRPM1-promoter luciferase, 24 h; % of positive control, neutral wells = 0;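 active means mean activation of at least 80% with every replicate also reaching 80%; inconclusive means mean reaches 80% but some replicate falls short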
esBAF inh: SWI/SNF esBAF complex inhibition | mouse ES cells, Bmi1-luciferase knock-in reporter, 24 h; 100% = twice the neutral-well signal | reporter increase, % at 12.5 µM | 350,000 tested, 2% active; in the data active means activation above about 40%; inconclusive means no clear call, values can overlap the other calls;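 further: a rise in the Bmi1 reporter signal indicates esBAF inhibition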
Wnt act: activators of Wnt/beta-catenin signaling; Wnt/beta-catenin reporter cell assay, activator, plate reader; activation, % at 9.35 µM; 300,000 tested, 1.2% active; in the data active means activation above about 30%, passing the limit was not always enough; inconclusive means no clear call, values can overlap the other calls
Of the large screens only hits and unclear results are named; the others gave an inactive call.

CN(C)C(=O)c1ccc(NC(=O)COc2cccc(Oc3ccccc3)c2)cc1	none
CO[C@H]1CN(C)C(=O)c2cc(NC(C)=O)ccc2OC[C@@H](C)NC[C@@H]1C	none (no result: MITF TRPM1 HTS, Wnt act)
Cc1cccc(NC(=O)CCNC(=O)c2ccc(Br)cc2)c1	esBAF inh 54
CC(=O)Nc1ccc2c(c1)C(=O)N(C)[C@H]1CC[C@H](CC(=O)NCc3ccc(F)cc3)O[C@H]1CO2	none (no result: MITF TRPM1 HTS, Wnt act)
CC(=O)N(C)C[C@@H]1Oc2ncc(/C=C/c3ccccc3)cc2C(=O)N([C@H](C)CO)C[C@H]1C	none (no result: MITF TRPM1 HTS, Wnt act)
O=C(Nc1ccc(CN2CCOCC2)cc1)c1ccc(Cl)cc1	esBAF inh 44
CCCC#Cc1ccc([C@H]2[C@H](CO)N3CCCCN(C(=O)NC4CCCC4)C[C@@H]23)cc1	none (no result: MITF TRPM1 HTS, Wnt act)
COc1ccc(-n2nnnc2SCc2nc3ccccc3s2)cc1	esBAF inh 71 (no result: Wnt act)
Cc1nn(-c2nc3ccccc3[nH]2)c(N)c1-c1ccc(Cl)cc1	esBAF inh 61
CCCOc1ccc(-c2cnc(SCC(N)=O)nc2N)cc1	none
COCCNC(=O)c1c(CSc2ccccc2)noc1C(=O)NCc1ccccc1	none
O=C(Nc1ccc2c(c1)CCC2)Nc1ccccc1F	MITF TRPM1 HTS 108
COc1ccccc1NC(=O)Nc1ccc(C(N)=O)cc1	none (no result: Statin myotox sup, esBAF inh)
CN(CC1CCCCO1)C(=O)c1cc(COc2ccc(F)cc2Cl)on1 (stereo unspecified)	esBAF inh 43
C[C@H]1CN([C@@H](C)CO)C(=O)Cc2cc(NC(=O)CCCCCC(=O)Nc3ccccc3N)ccc2O[C@H]1CN(C)S(=O)(=O)c1ccc(F)cc1	none (no result: MITF TRPM1 HTS, Wnt act)
COc1cc(C=O)ccc1OCCOCCOc1cc(C)ccc1Cl	none (no result: Statin myotox sup, esBAF inh, Wnt act)
CCN(CC)c1ccc(NC(=O)c2cccnc2)cc1	Wnt act 37
CC(=O)NC(NC(=S)Nc1ccc(S(N)(=O)=O)cc1)C(Cl)(Cl)Cl (stereo unspecified)	none
O=C1N(Cc2ccc(F)cc2Cl)c2ccccc2C12OCCCO2	none (no result: Wnt act)
CSCc1c(C(=O)NC2CCCc3ccccc32)oc2ccccc12 (stereo unspecified)	Statin myotox sup 102
CCOc1cc2[nH]c(=S)n(CCCN(CC)CC)c(=O)c2cc1OCC	none (no result: MITF TRPM1 HTS)
COc1cc2c(C(=O)N3CCN(C)CC3)c(C)oc2cc1Br	none (no result: Wnt act)
O=c1c2ccccc2c(=O)n2n1Cc1ccccc1C2	none (no result: MITF TRPM1 HTS)
COc1ccc(C(=O)NNC(=O)Cc2coc3cc(OC)ccc23)cc1	none
CS(=O)(=O)n1c2ccccc2c(=O)n1-c1ccccc1CCl	esBAF inh 56 (no result: MITF TRPM1 HTS)
Cc1cccc(C(=O)Nc2ccc(C(=O)/C=C/c3cccnc3)cc2)c1	esBAF inh 42 (no result: Wnt act)
COc1cc(/C=N\NC(C)=O)ccc1OC/C=C/c1ccccc1	none
CN1C(=O)c2cc(NC(=O)c3cscn3)ccc2OC[C@@H]2O[C@H](CC(=O)NCc3ccc(Cl)c(Cl)c3)CC[C@H]21	none (no result: MITF TRPM1 HTS, Wnt act)
Cc1cccc(C)c1NC(=O)CN1C(=O)C2CC=CCC2C1=O (stereo unspecified)	none
COc1ccc2nc(N3CCC(O)CC3)c(C#N)cc2c1	none
O=C(NC(=S)Nc1cccc(Cl)c1N1CCCCC1)c1ccco1	none (no result: Statin myotox sup, esBAF inh)
N/C(=N\NC(=O)Nc1ccccc1)c1ccccn1	Wnt act 36 (no result: Statin myotox sup, MITF TRPM1 HTS, esBAF inh)
CNC(=O)CC(=O)Nc1ccccc1C(=O)O	Statin myotox sup 105 (no result: Wnt act)
CCOc1ccc2oc(C(=O)Nc3ccc(N4CCOCC4)cc3)c(C)c2c1	none
Cc1ccccc1S(=O)(=O)N[C@@H]1CC[C@@H](CCn2cc(Cc3ccccc3)nn2)O[C@@H]1CO	none (no result: MITF TRPM1 HTS, Wnt act)
O=C(N[C@H]1CC[C@@H](CCNS(=O)(=O)c2ccc(F)cc2)O[C@@H]1CO)C1CC1	none (no result: MITF TRPM1 HTS, Wnt act)
COc1cccc(OCc2cc(/C=N/Nc3ccc(C(=O)O)cc3)ccc2OC)c1	esBAF inh 59
Cc1noc(C)c1S(=O)(=O)N(C)C[C@@H]1Oc2ccc(NC(=O)NC3CCCCC3)cc2CC(=O)N([C@H](C)CO)C[C@@H]1C	none (no result: MITF TRPM1 HTS, Wnt act)
Cc1cc(C(=O)N2CCN(Cc3ccc4c(c3)OCO4)CC2)cs1	Statin myotox sup 92
C[C@H]1CN([C@@H](C)CO)C(=O)c2cc(NC(=O)Nc3ccc(F)cc3)ccc2O[C@H]1CN(C)C(=O)Nc1ccc(C(F)(F)F)cc1	none (no result: Statin myotox sup, MITF TRPM1 HTS, Wnt act)
COc1ccc(C(=O)COC(=O)c2ccco2)cc1	esBAF inh 49 (no result: Wnt act)
COc1ccc(S(=O)(=O)Nc2cccc3c2O[C@H](CN(C)CC2CC2)[C@H](C)CN([C@H](C)CO)C3=O)cc1	none (no result: MITF TRPM1 HTS, Wnt act)
Nc1ccc(Oc2cc(N)cc(Oc3ccccc3)c2)cc1	MITF TRPM1 HTS 87, Wnt act inconclusive
Cc1cccc(C(=O)Oc2ccc(/C=N/O)cc2)c1	MITF TRPM1 HTS 127, esBAF inh 76
COc1ccc(C(=O)COc2ccc(C)cc2NC(C)=O)cc1	Wnt act 55.9 (no result: Statin myotox sup, MITF TRPM1 HTS, esBAF inh)
COc1ccc2[nH]c(-c3ccccc3)cc2c1	MITF TRPM1 HTS 106, esBAF inh inconclusive, Wnt act 46

Bioassay records as filed in PubChem BioAssay.
